# Measurements published in PubChem BioAssay (EPA / NIEHS).
# Values joined by “and” are separate entries in the source; they are usually repeats but may differ in a detail not shown here. Equal entries are not always repeated. Inconclusive results are not listed. A structure can be active in one record and inactive in another. Active and inactive are the calls of the source. Rule for the calls, unless noted: active = hit-call score of the fitted dose curve at least 0.9, where 1 is the maximum; inactive = score below 0.9.
# Experiments:
# [1] = read-out: CD69, CD69 (gene 969); assay: BSK_LPS_CD69: BioMAP Diversity Plus: LPS Assay for CD69 Biomarker Activity (AID 2284303); details: primary human HUVEC with PBMC
# In short: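 CD69 surface levels were read by ELISA after 24 h chemical treatment of an LPS-stimulated HUVEC plus PBMC co-culture; positive-direction fit against DMSO vehicle.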
# [2] = IUF_NPC2b_neuronal_migration_120hr: Leibniz Research Institute for Environmental Medicine (IUF) 120-hour Neural Progenitor Cell Migration Assay for Neuron Migration (NPC2b) (AID 2284300)
# In short: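 0.3 mm hNPC spheres on poly-D-lysine/laminin in N2 differentiation medium exposed 120 h, half-medium refresh day 3; 7 concentrations, DMSO max 0.1%. Neuron (TUBB3) distance from sphere core by ICC imaging, normalised to radial glia migration.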
# [3] = IUF_NPC3_neuronal_differentiation_120hr: Leibniz Research Institute for Environmental Medicine (IUF) 120-hour Neuronal Differentiation Assay (NPC3) (AID 2284301)
# In short: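 Neuronal differentiation of primary human neural progenitors measured by high-content imaging: percent TUBB3+ of Hoechst+ nuclei within migrated area at 120 h, seven-point serial dilution plus solvent control, gain or loss relative to DMSO.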
# [4] = IUF_NPC4_neurite_length_120hr: Leibniz Research Institute for Environmental Medicine (IUF) 120-hour Neuronal Morphology Assay for Neurite Length (NPC4) (AID 2284302)
# In short: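 Neurons from differentiating human fetal neural progenitor spheres are scored for average neurite length after five days of compound exposure. Fitting uses DMSO as negative control.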
# [5] = IUF_NPC4_neurite_area_120hr: Leibniz Research Institute for Environmental Medicine (IUF) 120-hour Neuronal Morphology Assay for Neurite Area (NPC4) (AID 2284305; active = hit-call score of the fitted dose curve at least 0.9, where 1 is the maximum)
# In short: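 Endpoint at 120 h: automated imaging of TUBB3/Hoechst-stained differentiating human neural progenitor spheres, neurite area per neuron from skeletonization. DMSO solvent control, not above 0.1%, set the baseline; medium was half-replaced on day 3.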
# [6] = IUF_NPC2-5_cytotoxicity_72hr: Cytotoxicity Assessment at 72 hours in the Leibniz Research Institute for Environmental Medicine (IUF) Neural Progenitor Cell Migration and Differentiation Assay for Cytotoxicity (NPC2-5) (AID 2284306; active = hit-call score of the fitted dose curve at least 0.9, where 1 is the maximum;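 note: LDH release into supernatant measured by resorufin fluorescence marking membrane damage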)
# In short: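 Primary human neural progenitor spheres migrate and differentiate on laminin. Compound is present from the start of differentiation, with DMSO kept at or below 0.1%. At 72 h, supernatant LDH is quantified fluorometrically, with values fitted in the positive direction.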
# [7] = IUF_NPC2-5_cytotoxicity_120hr: Cytotoxicity Assessment at 120 hours in the Leibniz Research Institute for Environmental Medicine (IUF) Neural Progenitor Cell Migration and Differentiation Assay (NPC2-5) (AID 2284307; active = hit-call score of the fitted dose curve at least 0.9, where 1 is the maximum)
# In short: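 Human fetal (GW 16-19) neural progenitor spheres (0.3 mm) plated on poly-D-lysine/laminin in N2 differentiation medium, exposed 120 h with half-medium renewal at day 3; 7 concentrations plus solvent control, DMSO ≤0.1%. LDH release in supernatant read by resorufin fluorescence.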
# [8] = IUF_NPC2-5_cell_number_120hr: Cell Number Assessment at 120 hours in the Leibniz Research Institute for Environmental Medicine (IUF) Neural Progenitor Cell Migration and Differentiation Assay (NPC2-5) (AID 2284308);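 note: count of Hoechst-stained nuclei in migration zone around plated human neural progenitor spheres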
# Protocol: IUF_NPC2-5 is a cell-based, multiplexed assay that uses hNPC, a human primary neural progenitor cells, with measurements taken at 72 or 120 hours after chemical dosing in a 96-well plate. Human neural progenitor cells (hNPC) are generated from human fetal brain cortex at gestational week (GW) 16-19. In the neural progenitor cell migration and differentiation assay (NPC2-5), hNPCs grown as spheres are plated on an extracellular matrix and migrate and differentiate out of the sphere core. The processes radial glia migration, neuronal and oligodendrocyte migration as well as neuronal differentiation, neuronal morphology and oligodendrocyte differentiation are studied using automated phase contrast imaging and automated fluorescence imaging in combination with high content image analysis. In parallel, the cell viability is assessed using an alamar blue viability assay and the cytotoxicity using a lactate dehydrogenase dependent membrane integrity assay.IUF_NPC2-5_cell number_120hr is one of 12 assay components measured from the IUF_NPC2-5 assay. The cell number at 120 hr is assessed as the number of all Hoechst-positive nuclei identified in the migration area (see IUF_NPC2a_ glia_migration_120hr).Data from the IUF_NPC2-5_cell_number_120hr component was analyzed at the endpoint IUF_NPC2-5_cell_number_120hr in the positive analysis fitting direction relative to DMSO as the negative control and baseline of activity. Using a type of viability reporter, gain or loss-of-signal activity can be used to understand viability effects.
# Culture protocol: After the cell expansion period the cells are cultured for up to four weeks in which they are passaged every week as described in 3.6. Between one to three days after passaging spheres at a size of 0.3 mm are picked for the test method. For the assessment of neural progenitor cell migration and differentiation, the spheres are plated on poly-D-lysine/laminin coated 96-well flat bottom plates in differentiation medium (N2) to initiate migration and differentiation. Thereby one 0.3 mm big sphere is plated in the middle of a well. […] Therefore, half of the test condition solution (e.g. solvent control or compound dilution) is replaced by freshly prepared test condition solution.Test Method: Migration distance and cytotoxicity is determined after 72 hours based on brightfield images of each well. […] On the ICC images, migration after 120 hours, neuronal and oligodendrocyte number, neuronal morphology and neuron/oligodendrocyte specific migration is assessed. immunocytochemical staining (ICC) generates an image for each sphere. The plates are scanned using an automated high content imaging device and all nuclei and their positions are determined automatically based on their intensity and size. […]
# [9] = IUF_NPC2-5_viability_120hr: Viability Assessment at 120 hours in the Leibniz Research Institute for Environmental Medicine (IUF) Neural Progenitor Cell Migration and Differentiation Assay (NPC2-5) (AID 2284312)
# In short: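 Human fetal (GW 16-19) neural progenitor spheres of 0.3 mm were plated on poly-D-lysine/laminin in N2 differentiation medium and exposed from day 0 for 120 h, with half-medium refresh at day 3. Viability was read as alamar blue resazurin-to-resorufin fluorescence against DMSO.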
# [10] = IUF_NPC5_oligodendrocyte_differentiation_120hr: Leibniz Research Institute for Environmental Medicine (IUF) 120-hour Oligodendrocyte Differentiation Assay (NPC5) (AID 2284304; active = hit-call score of the fitted dose curve at least 0.9, where 1 is the maximum;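 note: share of O4-positive cells among Hoechst nuclei found by CNN image analysis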)
# In short: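 Human fetal neural progenitor spheres (0.3 mm) plated on poly-D-lysine/laminin in N2 differentiation medium and exposed for 120 h at 7 concentrations, with half-medium renewal at day 3. O4-positive cells identified by CNN, expressed as percent of Hoechst nuclei.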
smiles,measurement,setting,value
O=C(O)C(F)(F)C(F)(F)C(F)(F)C(F)(F)C(F)(F)C(F)(F)C(F)(F)C(F)F,outcome,[1],inactive
C=C(F)C(=O)OC(C(F)(F)F)C(F)(F)F,outcome,[1],inactive
CCCCN(CCO)CCO,outcome,[1],inactive
C=C(C)C(=O)OCCC(F)(F)C(F)(F)C(F)(F)C(F)(F)C(F)(F)C(F)(F)C(F)(F)C(F)(F)F,outcome,[1],inactive
O=C(O)C(F)(F)OC(F)(F)C(F)(F)OC(F)(F)C(F)(F)C(F)(F)C(F)(F)F,AC50,[1],36 µM (active) and 32.4 µM (active)
CCCO[Si](OCCC)(OCCC)OCCC,outcome,[1],inactive
CC(=O)c1ccc(C)cc1,outcome,[1],inactive
CC(C)Cc1ccc(C(C)C(=O)O)cc1 (stereo unspecified),outcome,[2],inactive
same,outcome,[3],inactive
same,outcome,[4],inactive
same,outcome,[5],inactive
same,outcome,[6],inactive
same,outcome,[7],inactive
same,outcome,[8],inactive
same,outcome,[9],inactive
N[C@@H](CCC(=O)O)C(=O)O,outcome,[2],inactive
same,outcome,[3],inactive
same,outcome,[4],inactive
same,outcome,[10],inactive
same,outcome,[5],inactive
same,outcome,[7],inactive
same,outcome,[8],inactive
same,outcome,[9],inactive
O=S(=O)(O)C(F)(F)C(F)(F)OC(F)(F)C(F)(F)F,outcome,[1],inactive
CCn1cc(C(=O)O)c(=O)c2ccc(C)nc21,outcome,[1],inactive
OCC(F)(OC(F)(F)C(F)(OC(F)(F)C(F)(F)C(F)(F)F)C(F)(F)F)C(F)(F)F (stereo unspecified),AC50,[1],4.81 µM (active)
same,outcome,[1],inactive
CC(C)CCCC(C)(C)O,outcome,[1],inactive
c1ccc2scnc2c1,outcome,[2],inactive
same,outcome,[3],inactive
same,outcome,[4],inactive
same,outcome,[5],inactive
same,outcome,[6],inactive
same,outcome,[7],inactive
same,outcome,[8],inactive
same,outcome,[9],inactive
CC(C)(CO)CO,outcome,[1],inactive
c1ccc(OCCOc2ccccc2)cc1,outcome,[1],inactive
CCCCC(CC)COC(=O)COc1ccc(Cl)cc1C (stereo unspecified),outcome,[2],inactive
same,outcome,[3],inactive
same,outcome,[4],inactive
same,outcome,[5],inactive
same,outcome,[6],inactive
same,outcome,[7],inactive
same,outcome,[8],inactive
same,outcome,[9],inactive
